Assay results from the supplement of paper PMC9262897, “Low-cost anti-mycobacterial drug discovery using engineered E. coli” (Nature Communications, 2022).
Structures can show the parent of a compound that is named as a salt. ± gives the standard deviation of the averaged measurements.

What was measured:
Experiment in all cases: growth (OD600 after 10 h); higher = more growth (less inhibition)
[1] = system: E. coli TESEC Alr+ wild-type control; settings: compound 0.1 mM; raw OD600 reference: median of DMSO wells 0.241, cell-free background 0.041
Experimental: (§1)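 TESEC Mtb Alr E. coli, or the Alr+ wild-type control, in 384-well plates with Prestwick library compounds at 0.1 mM and 1% DMSO, across arabinose induction levels of 1E3 to 1E7 nM. Growth is read as OD600 after 10 h at 37 °C in triplicate biological replicates.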

[2] = system: E. coli TESEC Mtb Alr; settings: compound 0.1 mM
Experimental: as §1

[3] = system: E. coli TESEC Mtb Asd; settings: compound 0.1 mM
Experimental: (§2)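 TESEC E. coli strains in which the native enzyme is deleted and replaced by arabinose-inducible Mtb Asd, DapB, CysH or TrpD, each grown in its selective medium. Strains were screened against the Prestwick library at 0.1 mM and 1% DMSO in 384-well format at low and high arabinose induction. Growth is read as OD600 after 10 h in triplicate.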

[4] = system: E. coli TESEC Mtb DapB; settings: compound 0.1 mM
Experimental: as §2

[5] = system: E. coli TESEC Alr+ wild-type control; settings: compound 0.1 mM; raw OD600 reference: median of DMSO wells 0.49, cell-free background 0.052
Experimental: (§3)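 TESEC Mtb Alr E. coli (ΔaraC ΔtolC ΔentC Δalr ΔdadX, arabinose-inducible Mtb Alr) or the Alr+ wild-type control strain, grown in defined M9-fructose medium without D-alanine in 96-well plates with Prestwick library compounds at 0.1 mM and 1% DMSO. Low Alr induction is 0.1 µM arabinose and high induction is 10 mM arabinose.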

[6] = system: E. coli TESEC Mtb Alr; settings: compound 0.1 mM; remark: listed apart in the source
Experimental: as §3

[7] = arabinose 1000 nM, raw OD600 reference: median of DMSO wells 0.294, cell-free background 0.041
[8] = arabinose 10000 nM, raw OD600 reference: median of DMSO wells 0.264, cell-free background 0.041
[9] = arabinose 100000 nM, raw OD600 reference: median of DMSO wells 0.201, cell-free background 0.041
[10] = arabinose 1000000 nM, raw OD600 reference: median of DMSO wells 0.193, cell-free background 0.041
[11] = arabinose 10000000 nM, raw OD600 reference: median of DMSO wells 0.146, cell-free background 0.041
[12] = arabinose induction (level): High, raw OD600 reference: median of DMSO wells 0.331, cell-free background 0.041
[13] = arabinose induction (level): Low, raw OD600 reference: median of DMSO wells 0.417, cell-free background 0.041
[14] = arabinose induction (level): High, raw OD600 reference: median of DMSO wells […], cell-free background 0.041
[15] = arabinose induction (level): Low, raw OD600 reference: median of DMSO wells 0.227, cell-free background 0.041
[16] = arabinose 100 nM, raw OD600 reference: median of DMSO wells 0.413, cell-free background 0.052
[17] = arabinose 10000000 nM, raw OD600 reference: median of DMSO wells […], cell-free background 0.052

SMILES	growth [1]	growth [2, 7]	growth [2, 8]	growth [2, 9]	growth [2, 10]	growth [2, 11]	growth [3, 12]	growth [3, 13]	growth [4, 14]	growth [4, 15]	growth [5]	growth [6, 16]	growth [6, 17]
CC(=O)OCC(=O)[C@@]1(O)[C@H](C)C[C@H]2[C@@H]3CCC4=CC(=O)C=C[C@]4(C)[C@@]3(F)[C@@H](O)C[C@@]21C [Dexamethasone acetate]	0.167 ± 0.006	0.239 ± 0.041	0.226 ± 0.007	0.192 ± 0.017	0.119 ± 0.0023	0.1362 ± 0.00044	0.226 ± 0.034	0.356 ± 0.056	0.171 ± 0.017	0.233 ± 0.03	0.477 ± 0.033	0.396 ± 0.011	0.234 ± 0.018
CN(Cc1cc(Br)cc(Br)c1N)C1CCCCC1 [Bromhexine hydrochloride]	0.0422 ± 0.0023	0.0459 ± 0.0083	0.04107 ± 0.00031	0.0454 ± 0.0014	0.0423 ± 0.00059	0.0454 ± 0.00098	0.194 ± 0.028	0.0472 ± 0.0019	0.04827 ± 0.00047	0.0644 ± 0.0038	0.0641 ± 0.0033	0.0619 ± 0.0019	0.0553 ± 0.0034
C#C[C@]1(O)CC[C@H]2[C@@H]3CCC4=CC(=O)CC[C@@H]4[C@H]3CC[C@@]21CC [Norgestrel-(-)-D]	0.225 ± 0.017	0.271 ± 0.0042	0.2581 ± 0.0012	0.193 ± 0.014	0.179 ± 0.0092	0.145 ± 0.007	0.374 ± 0.051	0.429 ± 0.018	0.191 ± 0.0085	0.234 ± 0.04	0.517 ± 0.04	0.413 ± 0.018	0.331 ± 0.039
Clc1ccccc1C(c1ccccc1)(c1ccccc1)n1ccnc1 [Clotrimazole]	0.03967 ± 0.00012	0.04147 ± 0.00015	0.0452 ± 0.00099	0.0437 ± 0.0032	0.0467 ± 0.00068	0.0448 ± 0.0032	0.0468 ± 0.00044	0.0472 ± 0.0021	0.0469 ± 0.0008	0.0488 ± 0.0015	0.0507 ± 0.0011	0.07627 ± 0.0006	0.0569 ± 0.00059
COC(=O)N/N=C/c1c[n+]([O-])c2ccccc2[n+]1[O-] [Carbadox]	0.197 ± 0.014	0.23 ± 0.011	0.1488 ± 0.00015	0.116 ± 0.003	0.117 ± 0.0034	0.142 ± 0.0022	0.163 ± 0.015	0.192 ± 0.054	0.163 ± 0.017	0.168 ± 0.0094	0.143 ± 0.0067	0.157 ± 0.013	0.082 ± 0.0067
CCOc1ccc2ccccc2c1C(=O)N[C@@H]1C(=O)N2[C@@H]1SC(C)(C)[C@@H]2C(=O)O [Nafcillin sodium salt monohydrate]	0.236 ± 0.0097	0.303 ± 0.011	0.257 ± 0.014	0.203 ± 0.0041	0.188 ± 0.01	0.138 ± 0.0027	0.43 ± 0.048	0.439 ± 0.043	0.183 ± 0.007	0.22 ± 0.0024	0.6426 ± 0.0049	0.403 ± 0.013	0.343 ± 0.016
COC(=O)C1=C(C)NC(C)=C(C(=O)OCCN(C)Cc2ccccc2)C1c1cccc([N+](=O)[O-])c1 (stereo not drawn) [Nicardipine hydrochloride]	0.0481 ± 0.0012	0.0453 ± 0.0013	0.04637 ± 0.00021	0.049 ± 0.0015	0.045 ± 0.0027	0.0566 ± 0.0042	0.054 ± 0.0024	0.0558 ± 0.0072	0.107 ± 0.079	0.0547 ± 0.0015	0.0588 ± 0.0012	0.3938 ± 0.0022	0.0545 ± 0.0036
NS(=O)(=O)Cc1noc2ccccc12 [Zonisamide]	0.252 ± 0.013	0.301 ± 0.012	0.2543 ± 0.0014	0.203 ± 0.0022	0.19 ± 0.0041	0.139 ± 0.0077	0.296 ± 0.019	0.389 ± 0.02	0.201 ± 0.0092	0.234 ± 0.012	0.453 ± 0.018	0.406 ± 0.0079	0.353 ± 0.018
CN[C@@H]1[C@H](O)[C@H](NC)[C@H]2O[C@@]3(O)C(=O)C[C@@H](C)O[C@H]3O[C@@H]2[C@H]1O [Spectinomycin dihydrochloride]	0.0517 ± 0.00091	0.0841 ± 0.0062	0.0632 ± 0.0013	0.075 ± 0.0085	0.0512 ± 0.00079	0.05437 ± 0.00031	0.0788 ± 0.0045	0.0788 ± 0.0017	0.0987 ± 0.0037	0.104 ± 0.013	0.228 ± 0.023	0.308 ± 0.021	0.0979 ± 0.014
CCN(CC)CCNC(=O)c1cc(Cl)c(N)cc1OC [Metoclopramide monohydrochloride]	0.2268 ± 0.0011	0.278 ± 0.016	0.252 ± 0.017	0.195 ± 0.015	0.179 ± 0.0077	0.144 ± 0.0028	0.252 ± 0.015	0.485 ± 0.011	0.193 ± 0.01	0.221 ± 0.018	0.633 ± 0.05	0.409 ± 0.0098	0.358 ± 0.0081
CC/C(=C(\c1ccccc1)c1ccc(OCCN(C)C)cc1)c1ccccc1 [Tamoxifen citrate]	0.0423 ± 0.0005	0.0419 ± 0.002	0.048 ± 0.0005	0.0466 ± 0.0016	0.0485 ± 0.0015	0.0425 ± 0.00078	0.0517 ± 0.002	0.0526 ± 0.002	0.04873 ± 0.00038	0.0937 ± 0.078	0.0552 ± 0.015	0.0503 ± 0.00091	0.0549 ± 0.0014
COc1cc(C)nc(-n2nc(C)cc2OC)n1 [Epirizole]	0.2428 ± 0.0024	0.263 ± 0.012	0.249 ± 0.0083	0.178 ± 0.019	0.18 ± 0.0057	0.139 ± 0.005	0.342 ± 0.051	0.465 ± 0.042	0.192 ± 0.025	0.238 ± 0.054	0.493 ± 0.031	0.421 ± 0.011	0.27 ± 0.12
OCCN1CCN(CCCN2c3ccccc3C=Cc3ccccc32)CC1 [Opipramol dihydrochloride]	0.142 ± 0.003	0.271 ± 0.023	0.245 ± 0.0065	0.179 ± 0.0079	0.0873 ± 0.0083	0.137 ± 0.003	0.16 ± 0.019	0.276 ± 0.024	0.199 ± 0.027	0.218 ± 0.04	0.464 ± 0.013	0.407 ± 0.006	0.298 ± 0.0042
NS(=O)(=O)c1cc2c(cc1C(F)(F)F)NCNS2(=O)=O [Hydroflumethiazide]	0.2612 ± 0.002	0.296 ± 0.0066	0.262 ± 0.01	0.239 ± 0.011	0.1758 ± 0.0006	0.147 ± 0.0041	0.388 ± 0.036	0.442 ± 0.06	0.184 ± 0.012	0.239 ± 0.028	0.455 ± 0.035	0.406 ± 0.013	0.32 ± 0.053
CCCC(=O)Nc1ccc(OCC(O)CNC(C)C)c(C(C)=O)c1 (stereo not drawn) [Acebutolol hydrochloride]	0.239 ± 0.008	0.305 ± 0.011	0.257 ± 0.0087	0.202 ± 0.014	0.174 ± 0.0073	0.1572 ± 0.0014	0.264 ± 0.04	0.413 ± 0.007	0.197 ± 0.025	0.265 ± 0.067	0.46 ± 0.044	0.411 ± 0.0058	0.354 ± 0.01
CCCCC(C)(O)C/C=C/[C@H]1[C@H](O)CC(=O)[C@@H]1CCCCCCC(=O)OC (mixture of isomers) [Misoprostol]	0.323 ± 0.014	0.3803 ± 0.0025	0.278 ± 0.0043	0.474 ± 0.013	0.193 ± 0.009	0.22 ± 0.013	0.35 ± 0.071	0.44 ± 0.022	0.332 ± 0.034	0.311 ± 0.044	0.518 ± 0.094	0.432 ± 0.0064	0.378 ± 0.013
